# Screening data from PubChem.
# Compounds with a hit are over-represented: about 17% of the library has one in this group of screens.
# HepG2 tox – HepG2 cytotoxicity, counter-screen for TGF-b inhibitors. 410,000 compounds, 0.76% hits. AID 588856. HepG2 CAGA-GFP viability, ATP luminescence, 18 h. Potency, µM (series often up to 46.1 µM), actives largely listed as cytotoxic
#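 CellTiter-Glo luminescence gave cytotoxicity after 18 hours at 37 degrees C. The cells were HepG2 CAGA-GFP in 1% FBS DMEM, stimulated with 500 pg/mL TGF-beta after compound addition. %Activity was normalised to no-cell wells (complete cell-killing) and DMSO (no toxicity), and curves were fitted and classified.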
# TDP1 cell noCPT – qHTS for Inhibitors of human tyrosyl-DNA phosphodiesterase 1 (TDP1): qHTS in cells in absence of CPT; DT40 Tdp1-/- hTDP1 cells, no CPT, ATP luminescence, 48 h; Potency, µM (titrated, usually from 46.2 µM), usual class: inhibitors; 420,000 compounds, 15% hits; AID 686978, 2013; note: nearly all actives have a fitted effect of over 55% in size
#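 A cellular qHTS used chicken DT40 cells lacking endogenous Tdp1 but carrying stably transfected human TDP1. Compounds were applied without camptothecin, and cell growth kinetics were judged by ATP-dependent luminescence after ≥48 hr.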
# ATXN2 expr inh – inhibitors of ATXN2 expression; HEK-293 ATXN2-luciferase reporter, luminescence, 24 h; Potency, µM (top dose mostly 57 µM), most hits filed as inhibitors; 360,000 compounds, 0.72% hits; AID 1745845; note: nearly all actives have a fitted effect of over 55% in size
#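 qHTS (up to 57 uM final) was run with 24 h compound exposure of reporter cells at 37 °C. Each well was multiplexed: SteadyGlo luminescence measured ATXN2-luciferase expression after a fluorogenic Gly-Phe-AFC viability readout (25 uM final).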
# S2 tox – cell viability loss in ATXN counter-screen; S2 cells (HEK-293 line with an ATXN2-luciferase reporter) viability, CellTiter-Fluor protease fluorescence, 24 h; Potency, µM (top dose mostly 56.7 µM), actives largely listed as cytotoxic; 400,000 compounds, 0.49% hits; AID 651635; note: nearly all actives have a fitted effect of over 40% in size
# TDP1 cell CPT – growth inhibition of DT40 Tdp1-/-;hTDP1 cells with camptothecin (screen for TDP1 inhibitors) | chicken DT40 Tdp1-/-;hTDP1 cells + 20 nM CPT, ATP luminescence, 48 h | Potency, µM (titrated, usually from 46.2 µM), hits mostly inhibitors | 420,000 compounds, 12% hits | AID 686979; note: nearly all actives have a fitted effect of over 55% in size
#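 Cell growth measured by CellTiter-Glo luminescence after a minimum 48 h, 37 C compound exposure with 20 nM CPT in Tdp1-knockout DT40 cells stably expressing hTDP1, seeded 400/well; qHTS titration format.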
# TGFb SMAD3 inh – inhibitors of TGF-b signaling; HepG2 CAGA-GFP TGF-b/SMAD3 reporter, GFP fluorescence, 18 h; TGF-beta stimulated, 500 pg/mL final; Potency, µM (series often up to 46.1 µM), usual class: inhibitors; 410,000 compounds, 1.2% hits; AID 588855; note: nearly all actives have a fitted effect of over 65% in size
#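 Cell-based qHTS in HEPG2 carrying a CAGA-GFP Smad reporter; compounds added before 500 pg/mL final TGF-beta, 18 h incubation at 37 degrees C, GFP fluorescence quantified per cell by imaging cytometry.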
# A number is an active result; - = inactive; ? = inconclusive; . = not tested or not shown. Calls come from the whole dose curve; as a rule, active = well fitted curve in the direction sought with a large enough effect; inconclusive = small, poorly fitted or top-dose-only effect, or another doubt; inactive = no such curve, though single readings can be large; an effect the other way counts as inactive or inconclusive.
SMILES,HepG2 tox,TDP1 cell noCPT,ATXN2 expr inh,S2 tox,TDP1 cell CPT,TGFb SMAD3 inh
O=C(CSc1ccc(S(=O)(=O)N2CCOCC2)cn1)Nc1ccc(F)c(F)c1,-,16.4µM,.,-,16.4µM,?
CCC(CC)C(=O)N(C)c1c(C)nc2c(OCCC3CCCCC3)cccn12,-,5.2µM,-,.,7.3µM,?
O=C1C2C3CCCC3=C3CCCC3C2C(=O)N1c1ccc(F)cc1 (stereo not given),-,18µM,-,-,?,-
CCCCCC(=O)N1C[C@@H](n2cc(-c3ccc(F)cc3)nn2)[C@H](O)C[C@@H]1c1ccc(C)cc1,-,8.2µM,?,16µM,13µM,?
CN(C)CC/C=C1\c2cc(Cl)ccc2Sc2cc(F)c(F)cc21,-,23µM,-,-,?,?
Cc1nc(N2CCCCC2)sc1C(=O)c1ccc(SCCO)c([N+](=O)[O-])c1,-,18µM,-,-,?,-
CCOc1ccc(OC(=O)c2cn(-c3ccc(C)cc3)c(=O)c3ccccc23)cc1,-,16.4µM,.,.,?,-
Cc1ccc(NC(=O)CSc2nc3c(oc4ccccc43)c(=O)n2Cc2ccco2)cc1F,-,-,-,-,-,-
Cc1cc(=O)[nH]c2ccccc12,-,-,-,-,?,-
COc1cc(NC(=O)Cn2c(=O)n(CC3CCC(C(=O)NCCc4ccccc4)CC3)c(=O)c3ccccc32)cc(OC)c1 (stereo not given),-,?,-,-,12µM,-
O=C1C=CC(=Nc2ccc3c(c2)C(=O)c2ccccc2-3)O1,-,-,-,-,-,-
O=C(NOCC(O)CO)c1cc(Br)c(F)c(F)c1Nc1ccc(I)cc1F (stereo not given),.,.,-,.,.,.
O=c1c(N2CCc3ccccc3C2)csc2ccc(Br)cc12,-,?,-,-,23.1µM,-
O=C(Nc1cccc(/C=C/c2ccccn2)c1)c1ccc(-n2cncn2)cc1,-,?,-,-,?,-
Cc1ccc(CN(Cc2ccco2)C(=O)c2ccc(OCC(C)C)cc2)cc1,-,16µM,-,-,?,?
O=C(Nc1ccc(S(=O)(=O)N2CCOCC2)cc1)c1c(F)cccc1F,-,-,-,-,-,-
O=C(CSc1c2c(nc3cc(Cl)ccc13)CCCC2)N1CCN(c2ccccc2)CC1,-,5.8µM,.,.,7.31µM,?
COc1ccc(S(=O)(=O)N2CN3CCN(C3)C2)cc1OC,-,?,.,?,?,-
COc1ccc(C(C)(C)C)cc1NC(=O)c1cccc(S(=O)(=O)N2CCN(C(C)=O)CC2)c1,-,?,-,-,-,-
O=[N+]([O-])c1ccc(O)c(/C=N/Nc2ncnc3c2cnn3-c2ccccc2)c1,-,3.7µM,2.8µM,?,3.7µM,?
O=C(O)C[C@H]1c2ccccc2S(=O)(=O)N1c1ccccc1,-,-,-,-,?,-
COc1ccc(CCN(C(=O)C(F)(F)F)C(C(=O)NC2CCCC2)c2cccs2)cc1 (stereo not given),-,6.51µM,-,-,6.51µM,?
COc1ccc2cc(C3CC(c4cccs4)=NN3C(C)=O)c(Cl)nc2c1 (stereo not given),-,-,-,-,-,-
Cc1cc2nc(-c3cccc(NC(=O)c4ccc(Br)o4)c3C)oc2cc1C,-,23.1µM,-,-,?,-
OCCCNc1ncnc2scc(-c3ccc(Cl)cc3)c12,-,20.6µM,-,-,?,-
SMILES,HepG2 tox,TDP1 cell noCPT,ATXN2 expr inh,S2 tox,TDP1 cell CPT,TGFb SMAD3 inh
O=C(CN1CCN(c2ccc(O)cc2)CC1)Nc1cc(S(=O)(=O)N2CCCCC2)ccc1Cl,-,10.3µM,-,-,10.3µM,-
COc1ccc(-c2[nH]ncc2CN2CCCC(C(=O)c3cccc(OC)c3)C2)cc1 (stereo not given),-,-,-,-,-,-
COc1ccc(C(=O)N/N=C\c2ccc(OC)c(COc3ccccc3Br)c2)c(OC)c1,-,?,-,-,23µM,-
CCOc1ccccc1N1CCN(C(=O)c2ccncc2)CC1,-,-,-,-,-,-
CC1CCCCC1Nc1nc2ccc(Cl)cc2n2cnnc12 (stereo not given),-,?,-,?,?,?
CCCOc1ccc(CN(C(=O)c2nc(SC(C)C)ncc2Cl)C2CCS(=O)(=O)C2)cc1 (stereo not given),-,14.6µM,-,-,?,-
O=C(NC(=S)Nc1ccccc1N1CCCC1)c1ccc(F)cc1,-,?,-,-,?,-
O=C(C1CCCN(S(=O)(=O)c2ccc(Br)s2)C1)N1CCCCCC1 (stereo not given),-,14.6µM,-,-,20.6µM,?
Cc1ccc(OC(=O)CCC(=O)Nc2ccc(C(N)=O)cc2)cc1,-,-,-,-,-,-
COc1cc(CN2CCN(Cc3ccc(C(F)(F)F)cc3)CC2)cc(OC)c1OC,-,20.6µM,.,-,23.1µM,?
Cc1ccc(OCC(=O)NCC2(N3CCN(C)CC3)CCCCC2)cc1,-,?,.,.,?,?
CC(C)c1nc(NCCN2CCOCC2)c(C#N)c2c1COC(C)(C)C2,-,?,-,-,?,-
Cc1c(CN2CCCC(CO)(Cc3cccc(Cl)c3)C2)cnn1C (stereo not given),-,-,-,-,-,-
Cc1ccc(NC(=O)C2CCCN(C(=O)c3ccc(Cl)cc3)C2)cc1 (stereo not given),-,?,-,-,?,-
Cc1cccc(C)c1NC(=O)c1oc2c(c1C)-c1nn(Cc3ccccc3)cc1CC2,-,15µM,.,.,18µM,-
O=C1N[C@@H](Cc2ccccc2)C(=O)N2[C@@H]3N(S(=O)(=O)c4ccccc4)c4ccccc4[C@]3(Br)C[C@@H]12,-,?,-,-,?,-
Cc1ccc(C)n1-c1ccc(N2CCOCC2)c([N+](=O)[O-])c1,-,15µM,-,?,?,-
CCOc1ccccc1NC(=O)Nc1cnccn1,-,-,.,-,-,-
O=C(CN1CCCCCC1)Nc1ccc(F)c(F)c1,-,-,-,-,-,-
CSc1c(CN2CCN(C)CC2)c2ccccc2n1C,-,-,-,-,-,-
CCCCCCCCCCCCCCCCCCN(CCCCCCCCCCCCCCCCCC)c1ccc(/C=C/c2ccnc3ccccc23)cc1,-,-,.,.,-,-
